Results from PubChem BioAssay (NCATS).
Activity calls are given as the source filed them. Calls come from the whole dose curve; as a rule, active = well fitted curve in the direction sought with a large enough effect; inactive = no such curve, though single readings can be large or run the other way.

Target: Alpha-galactosidase (Coffea arabica) (UniProt Q42656)
Assay: Counterscreen for Glucocerebrosidase Inhibitors: qHTS Assay for Coffee Bean alpha-Galactosidase at pH 5.9 (AID 998)
Conditions: coffee bean alpha-galactosidase enzyme assay; series mostly up to 76.9 µM
Summary of the method: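 Enzyme 2 nM + cpd (0.7 nM–77 uM titration) + 4-MU-alpha-Gal 80 uM, pH 5.9 citrate/Tween-20, RT 20 min, NaOH/glycine stop pH 10, fluor 365/440. Normalized to no-enzyme and full-activity controls; Hill-fit AC50.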

Sequence of Alpha-galactosidase (Coffea arabica) (Q42656 whole entry, looked up): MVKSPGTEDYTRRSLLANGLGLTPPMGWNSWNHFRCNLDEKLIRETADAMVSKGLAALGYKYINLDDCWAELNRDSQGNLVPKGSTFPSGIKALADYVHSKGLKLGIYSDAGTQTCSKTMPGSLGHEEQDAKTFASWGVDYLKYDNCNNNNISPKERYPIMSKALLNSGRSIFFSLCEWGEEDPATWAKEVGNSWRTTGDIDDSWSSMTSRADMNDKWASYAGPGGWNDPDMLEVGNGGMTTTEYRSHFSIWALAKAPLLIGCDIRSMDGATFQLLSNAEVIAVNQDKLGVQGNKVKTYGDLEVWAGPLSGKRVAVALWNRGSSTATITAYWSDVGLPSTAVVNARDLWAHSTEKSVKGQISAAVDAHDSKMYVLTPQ

Row | SMILES | outcome
1 | Cc1ccc(=O)n(-c2ccccc2)c1 | inactive
2 | CN(C)CCCN1c2ccccc2Sc2ccccc21 | inactive
3 | NC(N)=NC(=O)c1nc(Cl)c(N)nc1N | inactive
4 | CCOC(=O)Nc1ccc(NCc2ccc(F)cc2)nc1N | inactive
5 | CN1CCC(=C2c3ccccc3CC(=O)c3sccc32)CC1 | inactive
6 | CCCCNc1cc(C(=O)O)cc(S(N)(=O)=O)c1Oc1ccccc1 | inactive
7 | O=c1[nH]c2ccccc2n1CCCN1CCN(C(c2ccccc2)c2ccccc2)CC1 | inactive
8 | NS(=O)(=O)c1cc2c(cc1Cl)NCNS2(=O)=O | inactive
9 | CC(C)NCC(O)COc1ccc(COCCOC(C)C)cc1 (stereo not drawn) | inactive
10 | COC(=O)[C@@H](N)Cc1ccc(O)c(O)c1 | inactive
11 | C#CCN(C)Cc1ccccc1 | inactive
12 | O=C(c1ccc(F)cc1)C1CCN(CCn2c(=O)[nH]c3ccccc3c2=O)CC1 | inactive
13 | Cn1cnc2c1c(=O)[nH]c(=O)n2C | inactive
14 | CCCCNc1ccc(C(=O)OCCN(C)C)cc1 | inactive
15 | Brc1c(NC2=NCCN2)ccc2nccnc12 | inactive
16 | C[C@]12CCC(=O)C=C1CC[C@@H]1[C@@H]2[C@@H](O)C[C@@]2(C)[C@H]1CC[C@]2(O)C(=O)CO | inactive
17 | CC(C)(C)c1ccc(C(O)CCCN2CCC(C(O)(c3ccccc3)c3ccccc3)CC2)cc1 (stereo not drawn) | inactive
18 | c1cnc(N2CCN(Cc3ccc4c(c3)OCO4)CC2)nc1 | inactive
19 | CCN(CC)CC(=O)Nc1c(C)cccc1C | inactive

Row | SMILES | outcome
20 | CCCOc1ccccc1-c1nc2n[nH]nc2c(=O)[nH]1 | inactive
21 | CCc1cccc(N(C)C(N)=Nc2cccc3ccccc23)c1 | inactive
22 | COCC(=O)O[C@]1(CCN(C)CCCc2nc3ccccc3[nH]2)CCc2cc(F)ccc2[C@@H]1C(C)C | inactive
23 | COc1ccccc1N1CCN(CCCNc2cc(=O)n(C)c(=O)n2C)CC1 | inactive
24 | Clc1ccc(Cn2c(CN3CCCC3)nc3ccccc32)cc1 | inactive
25 | CCCCC1C(=O)N(c2ccccc2)N(c2ccccc2)C1=O | inactive
26 | CN(C)CCCN1c2ccccc2Sc2ccc(C(F)(F)F)cc21 | inactive
27 | CCC(=O)c1ccc2c(c1)N(CCCN(C)C)c1ccccc1S2 | inactive
28 | C[C@]12CCC(=O)C=C1CC[C@@H]1[C@@H]2C(=O)C[C@@]2(C)[C@H]1CC[C@]2(O)C(=O)CO | inactive
29 | CC1=C(CC(=O)O)c2cc(F)ccc2/C1=C\c1ccc(S(C)(=O)=O)cc1 | inactive
30 | O=C(CCNNC(=O)c1ccncc1)NCc1ccccc1 | inactive
31 | CN(C)C(=O)Oc1cccc([N+](C)(C)C)c1 | inactive
32 | CSc1ccc(C(=O)c2[nH]c(=O)[nH]c2C)cc1 | inactive
33 | NCCc1cnc[nH]1 | inactive
34 | Oc1ccc(O)cc1 | inactive
35 | C[n+]1cc2c3c(ccc2c2ccc4cc5c(cc4c21)OCO5)OCO3 | inactive
36 | C[C@]12C=CC(=O)C=C1CC[C@H]1[C@@H]3C[C@@H](O)[C@](O)(C(=O)CO)[C@@]3(C)C[C@H](O)[C@@]12F | inactive
37 | CN1[C@@H]2CC[C@H]1CC(OC(=O)c1c[nH]c3ccccc13)C2 (stereo partly drawn) | inactive
38 | Cc1nc2sccn2c(=O)c1CCN1CCC(=C(c2ccc(F)cc2)c2ccc(F)cc2)CC1 | inactive
